PubChem BioAssay (NCI)
Where “and” joins values, the source holds several entries; their conditions need not be identical. Equal entries are not always repeated. This is part of a sample that, as a whole, favours compounds with a hit. Of some 83,000 tested, about 20% had one in any assay.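 In brief: 96-well plates, 48 h treatment, single concentration, percent growth endpoint.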 Calls of active or inactive are those of the source. How the source made its calls: active means growth percent below 10; inactive means the rest.

Legend:
Experiment in all cases: NCI-60 one-dose screen, 48 h (100 = growth as untreated, 0 = no growth, -100 = all killed)
Conditions in all cases: 10 µM unless noted
T-47D breast = system: T-47D breast
BT-549 breast = system: BT-549 breast
MDA-MB-435 melanoma = system: MDA-MB-435 melanoma
SW-620 colon = system: SW-620 colon
MCF7 breast = system: MCF7 breast
HCT-116 colon = system: HCT-116 colon
HCC-2998 colon = system: HCC-2998 colon
KM12 colon = system: KM12 colon

Measured: growth

O=C(N/N=C/c1cccc2ccccc12)C1CC1
inactive: T-47D breast 98.9% and 109% | BT-549 breast 101% | MDA-MB-435 melanoma 117% and 97.8% | SW-620 colon 110% and 102% | MCF7 breast 80.3% and 87.5% | HCT-116 colon 106% and 102% | HCC-2998 colon 104% and 101% | KM12 colon 108% and 104%

COc1ccc(CCN(C)CCCC(C#N)(c2ccc(OC)c(OC)c2)C(C)C)cc1OC (centres undefined)
inactive: T-47D breast 98.2% and 106% | BT-549 breast 94.4% and 93.3% and 94.6% | MDA-MB-435 melanoma 102% and 93.3% and 97.9% | SW-620 colon 92.8% and 100% and 92.6% | MCF7 breast 89% and 106% and 95.3% | HCT-116 colon 75% and 78.9% and 93.4% | HCC-2998 colon 99.7% and 111% and 97.5% | KM12 colon 114% and 115% and 95.6%

CC(O)Cn1cnc2c1c(=O)n(C)c(=O)n2C (centres undefined)
inactive: T-47D breast 85.8% | BT-549 breast 83.5% | MDA-MB-435 melanoma 109% | SW-620 colon 113% | MCF7 breast 92.8% | HCT-116 colon 102% | HCC-2998 colon 106% | KM12 colon 104%

CC(=O)NC(Cc1ccccc1)C(=O)Oc1ccc2ccccc2c1 (centres undefined)
inactive: T-47D breast 99.3% and 108% | BT-549 breast 110% | MDA-MB-435 melanoma 119% and 107% | SW-620 colon 107% and 96.7% | MCF7 breast 113% and 97.8% | HCT-116 colon 113% and 114% | HCC-2998 colon 105% and 97% | KM12 colon 103% and 94.8%

Cc1cc(=O)[nH]c(O)c1C#N
inactive: T-47D breast 97.2% and 91% | BT-549 breast 100% and 103% | MDA-MB-435 melanoma 101% and 103% | SW-620 colon 102% and 106% | MCF7 breast 97.3% and 103% | HCT-116 colon 100% and 96.2% | HCC-2998 colon 101% and 100% | KM12 colon 108% and 116%

Clc1ccc(NC(Nc2ccc(Cl)cc2)C(Cl)(Cl)Cl)cc1
inactive: T-47D breast 67.7% and 82.8% | BT-549 breast 69.3% and 85.8% | MDA-MB-435 melanoma 62.9% and 97.7% | SW-620 colon 69% and 98% | MCF7 breast 88.9% and 92.1% | HCT-116 colon 61.9% and 85.4% | HCC-2998 colon 80.6% and 92.4% | KM12 colon 48.6% and 84.9%

O=C(CCl)c1ccc2c(c1)Nc1ccccc1S2
inactive: BT-549 breast 74% and 76.1% | MDA-MB-435 melanoma 100% and 88.9% | SW-620 colon 92.2% and 79.1% | HCT-116 colon 69.1% and 64.3% | HCC-2998 colon 83.3% | KM12 colon 104% and 102%
85.5% (inactive) and -32.4% (active): MCF7 breast
71.2% (inactive) and -3.6% (active): T-47D breast

CC(C)Cc1ccc(C(C)C(=O)NCc2ccc(Cn3c(=O)sn(CCCCl)c3=O)cc2)cc1 (centres undefined)
92.3% (inactive) and -67.8% (active): BT-549 breast
92.4% (inactive) and -65.6% (active): HCT-116 colon
57% (inactive) and -46.4% (active): T-47D breast
57.3% (inactive) and -31.3% (active): MCF7 breast
87.3% (inactive) and -72.3% (active): SW-620 colon
95% (inactive) and 4.78% (active): KM12 colon
101% (inactive) and -83.6% (active): MDA-MB-435 melanoma
95.7% (inactive) and -44.7% (active): HCC-2998 colon

CCN(CC)CCOc1ccc(/C=N/Nc2nc3c([nH]2)c(=O)n(C)c(=O)n3C)cc1
inactive: T-47D breast 89.7% and 96.3% | BT-549 breast 105% and 96.1% | MDA-MB-435 melanoma 104% and 105% | SW-620 colon 108% and 104% | MCF7 breast 81.5% and 74.6% | HCT-116 colon 98.3% and 103% | HCC-2998 colon 102% and 111% | KM12 colon 109% and 106%

CCN(CC)CCC(CNc1ccnc2cc(Cl)ccc12)c1ccc(OC)cc1 (centres undefined)
active: MDA-MB-435 melanoma 8.96% and -30.1%
inactive: T-47D breast 57.9% and 77.2% | BT-549 breast 72.2% and 66.1% | SW-620 colon 77.2% and 61.2% | MCF7 breast 80.6% and 72.3% | HCT-116 colon 46.5% and 39.4% | HCC-2998 colon 70.9% and 52.7% | KM12 colon 77.9% and 75.8%

Cc1n[nH]c(=O)n(/N=C\c2c[nH]c3ccccc23)c1=O
inactive: T-47D breast 102% | BT-549 breast 117% | MDA-MB-435 melanoma 107% | SW-620 colon 106% | MCF7 breast 91.1% | HCT-116 colon 113% | HCC-2998 colon 108% | KM12 colon 105%

Nc1ccccc1SC1CC(=O)N(c2cccc3ccccc23)C1=O (centres undefined)
inactive: T-47D breast 90.4% | BT-549 breast 102% | MDA-MB-435 melanoma 88.7% | SW-620 colon 94.4% | MCF7 breast 88.2% | HCT-116 colon 89.4% | HCC-2998 colon 100% | KM12 colon 101%

CC(C)(C)c1ccc(O)c(CNC2CCCCC2)c1
inactive: T-47D breast 112% and 75.9% | BT-549 breast 85.1% | MDA-MB-435 melanoma 97.9% and 96.6% | SW-620 colon 101% and 98.5% | MCF7 breast 93% and 93.8% | HCT-116 colon 86.7% and 88.3% | HCC-2998 colon 52.7% and 104% | KM12 colon 105% and 92.2%

CN(Cc1ccccc1)Cc1ccccc1
inactive: T-47D breast 92.8% | BT-549 breast 106% | MDA-MB-435 melanoma 105% | SW-620 colon 112% | MCF7 breast 97.9% | HCT-116 colon 103% | HCC-2998 colon 99.4% | KM12 colon 98.5%

COc1ccc(/C(C#N)=C/c2ccccn2)cc1
inactive: T-47D breast 88.7% and 115% | BT-549 breast 103% | MDA-MB-435 melanoma 97% and 106% | SW-620 colon 112% and 130% | MCF7 breast 104% and 102% | HCT-116 colon 96.3% and 104% | HCC-2998 colon 97.7% and 103% | KM12 colon 101% and 102%

COc1ccc(-c2ncnc3c2ncn3C/C=C/CCl)cc1
inactive: T-47D breast 67.9% and 92.5% | BT-549 breast 53.8% and 87.2% | MDA-MB-435 melanoma 57.8% and 81.6% | SW-620 colon 61.1% and 74.7% | MCF7 breast 40.2% and 55.6% | HCT-116 colon 46.6% and 76.8% | HCC-2998 colon 91.2% and 95.4% | KM12 colon 85.4% and 102%

c1ccc2c(CC3=NCCN3)cccc2c1
inactive: T-47D breast 106% and 111% | BT-549 breast 101% and 96.9% | MDA-MB-435 melanoma 101% and 106% | SW-620 colon 107% and 110% | MCF7 breast 99.4% and 102% | HCT-116 colon 94.7% and 104% | HCC-2998 colon 97.5% and 103% | KM12 colon 109% and 111%

CC1=CCC2CC1C2(C)C (centres undefined)
inactive: T-47D breast 105% and 102% | BT-549 breast 71.6% and 68.8% | MDA-MB-435 melanoma 98.3% and 94.2% | SW-620 colon 101% and 103% | MCF7 breast 98.1% and 91.6% | HCT-116 colon 92.2% | HCC-2998 colon 42.3% | KM12 colon 100% and 110%
